Our source for the potency estimated from few doses values is PMC11062922 (Nature Chemical Biology, 2023).

Read-outs that look alike come from different tables or passages of the source.

One experiment has as its system ABL1. Also on record: species or system human, MV4-11 + K-562 + COLO205 + SK-N-BE2 + OVCAR-8. Conditions: read-out: apparent Kd, n = 1.
A further experiment deals with FYN. Also on record: species or system human, MV4-11 + K-562 + COLO205 + SK-N-BE2 + OVCAR-8. Conditions: read-out: apparent Kd, n = 1.
A further experiment concerns GAK. Also on record: species or system human, MV4-11 + K-562 + COLO205 + SK-N-BE2 + OVCAR-8. Conditions: read-out: apparent Kd, n = 1.
In the next experiment the test system is HCK. The arrangement: species or system human, MV4-11 + K-562 + COLO205 + SK-N-BE2 + OVCAR-8. Conditions: read-out: apparent Kd, compound concentrations: 100 nM and 1000 nM (sheet 'Samples'), n = 1.
The next experiment concerns LCK. Also on record: species or system human, MV4-11 + K-562 + COLO205 + SK-N-BE2 + OVCAR-8. Conditions: read-out: apparent Kd, n = 1.
The test system of another experiment is PTK6. The arrangement: species or system human, MV4-11 + K-562 + COLO205 + SK-N-BE2 + OVCAR-8. Conditions: read-out: apparent Kd; compound concentrations: 100 nM and 1000 nM (sheet 'Samples'), CATDS: 0.13556199485993101; n = 1.
The next experiment has as its system RIPK2. Also on record: species or system human, MV4-11 + K-562 + COLO205 + SK-N-BE2 + OVCAR-8. Conditions: read-out: apparent Kd; compound concentrations: 100 nM and 1000 nM (sheet 'Samples'), CATDS: 0.12946024003761; n = 1.
In the next experiment the test system is RIPK3. The arrangement: species or system human, MV4-11 + K-562 + COLO205 + SK-N-BE2 + OVCAR-8. Conditions: read-out: apparent Kd, n = 1.
The subject of a further experiment is YES1. The arrangement: species or system human, MV4-11 + K-562 + COLO205 + SK-N-BE2 + OVCAR-8. Conditions: read-out: apparent Kd, n = 1.
The test system of the next experiment is ABL2. Also on record: species or system human, MV4-11 + K-562 + COLO205 + SK-N-BE2 + OVCAR-8. Conditions: read-out: apparent Kd, n = 1.
In another experiment the test system is RET. The arrangement: species or system human, MV4-11 + K-562 + COLO205 + SK-N-BE2 + OVCAR-8. Conditions: read-out: apparent Kd, n = 1.
The subject of the next experiment is TNK1. Also on record: species or system human, MV4-11 + K-562 + COLO205 + SK-N-BE2 + OVCAR-8. Conditions: read-out: apparent Kd, n = 1.
Another experiment deals with CSNK2A1;CSNK2A3. The arrangement: species or system human, MV4-11 + K-562 + COLO205 + SK-N-BE2 + OVCAR-8. Conditions: read-out: apparent Kd, n = 1.
The test system of a further experiment is BCR. Also on record: species or system human, MV4-11 + K-562 + COLO205 + SK-N-BE2 + OVCAR-8. Conditions: read-out: apparent Kd, n = 1.
The test system of another experiment is CLK1. Also on record: species or system human, MV4-11 + K-562 + COLO205 + SK-N-BE2 + OVCAR-8. Conditions: read-out: apparent Kd; compound concentrations:100 nM and 1000 nM (sheet 'Samples'); n = 1.
The test system of another experiment is CLK4. The arrangement: species or system human, MV4-11 + K-562 + COLO205 + SK-N-BE2 + OVCAR-8. Conditions: read-out: apparent Kd; compound concentrations:100 nM and 1000 nM (sheet 'Samples'); n = 1.
Another experiment relates to CSNK2A2. The arrangement: species or system human, MV4-11 + K-562 + COLO205 + SK-N-BE2 + OVCAR-8. Conditions: read-out: apparent Kd; compound concentrations:100 nM and 1000 nM (sheet 'Samples'); n = 1.
The next experiment addresses Q6ZSR9 (human, UniProt Q6ZSR9). The arrangement: species or system MV4-11 + K-562 + COLO205 + SK-N-BE2 + OVCAR-8. Conditions: read-out: apparent Kd; compound concentrations: 100 nM and 1000 nM (sheet 'Samples'), CATDS: 3.5510221653806698E-2; n = 1.
[1] abbreviates: compound concentrations:100 nM and 1000 nM (sheet 'Samples').

Q6ZSR9, sequence (Q6ZSR9 whole entry, looked up): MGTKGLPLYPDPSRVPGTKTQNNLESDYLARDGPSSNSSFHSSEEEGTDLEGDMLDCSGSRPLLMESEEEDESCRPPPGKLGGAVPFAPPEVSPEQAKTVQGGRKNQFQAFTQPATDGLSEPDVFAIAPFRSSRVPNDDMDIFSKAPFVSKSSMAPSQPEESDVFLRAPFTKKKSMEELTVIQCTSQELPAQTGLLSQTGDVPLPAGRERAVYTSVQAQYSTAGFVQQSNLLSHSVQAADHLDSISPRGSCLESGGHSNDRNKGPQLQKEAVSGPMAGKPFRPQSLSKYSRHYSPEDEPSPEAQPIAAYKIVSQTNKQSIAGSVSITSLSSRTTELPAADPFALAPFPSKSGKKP

For the compound `c1ccc(Oc2ccc(Nc3ccnc4cc(-c5ccc(CN6CCCCC6)o5)ccc34)cc2)nc1` [GW567143X], the potency estimated from few doses in the experiment with ABL1 (compound concentrations: 100 nM and 1000 nM (sheet 'Samples'), CATDS: 4.7219356438219597E-2) is 634 nM; in the experiment with FYN (compound concentrations: 100 nM and 1000 nM (sheet 'Samples'), CATDS: 4.4213624367354799E-2), 771 nM; in the experiment on GAK (compound concentrations: 100 nM and 1000 nM (sheet 'Samples'), CATDS: 4.2163459383367997E-2), 895 nM; in the experiment on HCK (CATDS: 0.14005546575241301), 68.8 nM; in the experiment on LCK (compound concentrations: 100 nM and 1000 nM (sheet 'Samples'), CATDS: 5.0953813421882002E-2), 515 nM; with PTK6 it was 72.4 nM. Besides, the potency estimated from few doses was 77.9 nM with RIPK2; 948 nM with RIPK3 (compound concentrations: 100 nM and 1000 nM (sheet 'Samples'), CATDS: 4.1439147975506997E-2); 421 nM with YES1 (compound concentrations: 100 nM and 1000 nM (sheet 'Samples'), CATDS: 5.50755734526098E-2).

For the compound `CS(=O)(=O)Cc1ccc(Nc2nccc(-c3c(-c4cccc(NC(=O)c5c(F)cccc5F)c4)nn4ccccc34)n2)cc1` [GSK323543A], the potency estimated from few doses in the experiment with ABL2 (compound concentrations: 100 nM and 1000 nM (sheet 'Samples'), CATDS: 7.35852808685315E-2) was 971 nM; in the experiment with HCK (CATDS: 9.4870937315331097E-2), 576 nM; in the experiment on LCK (compound concentrations: 100 nM and 1000 nM (sheet 'Samples'), CATDS: 7.3424400867348402E-2), 976 nM; with RET (compound concentrations: 100 nM and 1000 nM (sheet 'Samples'), CATDS: 0.14439255275757601), 289 nM; in the experiment on RIPK3 (compound concentrations: 100 nM and 1000 nM (sheet 'Samples'), CATDS: 7.2905332862385097E-2), 992 nM; with TNK1 (compound concentrations: 100 nM and 1000 nM (sheet 'Samples'), CATDS: 0.144635692896082), 288 nM. In the experiment with YES1 (compound concentrations: 100 nM and 1000 nM (sheet 'Samples'), CATDS: 0.11796638249333601), the potency estimated from few doses is 395 nM.

On to `O=S(=O)(CCOCc1ccc(-c2ccc3ncnc(Nc4ccc(OCc5cccc(F)c5)c(Cl)c4)c3c2)o1)c1ccccc1` [GW615311X], for which the potency estimated from few doses in the experiment on CSNK2A1;CSNK2A3 (compound concentrations: 100 nM and 1000 nM (sheet 'Samples'), CATDS: 2.30931474147829E-2) was 2130 nM; in the experiment on FYN (compound concentrations: 100 nM and 1000 nM (sheet 'Samples'), CATDS: 3.12916843215739E-2), 1080 nM.

As for `COc1cc(/C=N/Nc2ncnc3[nH]ncc23)ccc1O` [GW578748X], the potency estimated from few doses in the experiment with ABL1 (setting [1]) is 1250 nM; in the experiment with BCR (setting [1]) it was 678 nM; in the experiment with CLK1 it was 1370 nM; in the experiment on CLK4, 401 nM; in the experiment with CSNK2A1;CSNK2A3 (setting [1]) it was 384 nM; in the experiment on CSNK2A2 it was 376 nM. In addition, in the experiment with RET (setting [1]), the potency estimated from few doses is 494 nM.

For `CC(C)c1nc(-c2ccc(F)c(NS(=O)(=O)c3c(F)cccc3F)c2)c(-c2ccnc(Nc3ccc(N4CCOCC4)nc3)n2)s1` [GSK1804250A], the potency estimated from few doses in the experiment on ABL1 (setting [1]) is 970 nM; in the experiment on ABL2 (setting [1]), 126 nM; in the experiment on BCR (setting [1]), 954 nM; with FYN (setting [1]), 944 nM; in the experiment on GAK (setting [1]) it was 600 nM; in the experiment with LCK (setting [1]) it was 342 nM. Further, the potency estimated from few doses was 2130 nM with RIPK3 (setting [1]), 328 nM with TNK1 (setting [1]) and 679 nM with YES1 (setting [1]).

With `CN1CCN(Cc2ccc(NC(=O)Nc3ccc(N(C)c4ccnc(Nc5ccc(CS(C)(=O)=O)cc5)n4)cc3)cc2)CC1.Cl` [GW827654A], the potency estimated from few doses in the experiment on ABL1 (compound concentrations: 100 nM and 1000 nM (sheet 'Samples'), CATDS: 3.4576588551286799E-2) was 1820 nM; in the experiment with ABL2 (compound concentrations: 100 nM and 1000 nM (sheet 'Samples'), CATDS: 5.6323659121428699E-2) it was 400 nM; with BCR (compound concentrations: 100 nM and 1000 nM (sheet 'Samples'), CATDS: 3.6645994259317798E-2) it was 1440 nM; in the experiment with Q6ZSR9, 1630 nM; with RET (compound concentrations: 100 nM and 1000 nM (sheet 'Samples'), CATDS: 0.30394920877794601), 22.8 nM; in the experiment with TNK1 (compound concentrations: 100 nM and 1000 nM (sheet 'Samples'), CATDS: 0.12102048296208601), 87.9 nM.

With `CC(=O)N1CCN(c2ccc(Nc3nccc(-c4sc(C(C)C)nc4-c4cccc(NS(=O)(=O)c5cccc(Cl)c5)c4)n3)cn2)CC1` [GSK1660437A], the potency estimated from few doses in the experiment with ABL2 (compound concentrations: 100 nM and 1000 nM (sheet 'Samples'), CATDS: 7.86907844661483E-2) was 351 nM; in the experiment with FYN (compound concentrations: 100 nM and 1000 nM (sheet 'Samples'), CATDS: 4.41921751489057E-2) it was 1120 nM; in the experiment with GAK (compound concentrations: 100 nM and 1000 nM (sheet 'Samples'), CATDS: 7.8355019854230004E-2), 353 nM; in the experiment on LCK (compound concentrations: 100 nM and 1000 nM (sheet 'Samples'), CATDS: 4.6764709487854099E-2), 973 nM; in the experiment with RIPK3 (compound concentrations: 100 nM and 1000 nM (sheet 'Samples'), CATDS: 3.6291204942441098E-2), 2010 nM; in the experiment with TNK1 (compound concentrations: 100 nM and 1000 nM (sheet 'Samples'), CATDS: 7.10025614221442E-2), 418 nM. Further, the potency estimated from few doses in the experiment on YES1 (compound concentrations: 100 nM and 1000 nM (sheet 'Samples'), CATDS: 4.9089753875203201E-2) is 868 nM.

With `CC(C)c1nc(-c2cccc(NS(=O)(=O)c3c(F)cccc3F)c2F)c(-c2ccnc(Nc3ccc(N4CCOCC4)nc3)n2)s1` [GSK2008607A], the potency estimated from few doses in the experiment on ABL1 (compound concentrations: 100 nM and 1000 nM (sheet 'Samples'), CATDS: 2.52520437406713E-2) is 706 nM; in the experiment with ABL2 (compound concentrations: 100 nM and 1000 nM (sheet 'Samples'), CATDS: 7.58086527625733E-2) it was 101 nM; in the experiment on BCR (compound concentrations: 100 nM and 1000 nM (sheet 'Samples'), CATDS: 3.4777380085243399E-2), 355 nM; in the experiment on FYN (compound concentrations: 100 nM and 1000 nM (sheet 'Samples'), CATDS: 2.15624347754024E-2), 1090 nM; with GAK (compound concentrations: 100 nM and 1000 nM (sheet 'Samples'), CATDS: 3.3626459583734003E-2), 378 nM; in the experiment with HCK (CATDS: 2.4637154538395101E-2), 751 nM. For the same compound, the potency estimated from few doses in the experiment with LCK (compound concentrations: 100 nM and 1000 nM (sheet 'Samples'), CATDS: 4.60457501367081E-2) was 215 nM; with RET (compound concentrations: 100 nM and 1000 nM (sheet 'Samples'), CATDS: 4.3035202568940403E-2), 241 nM; in the experiment with TNK1 (compound concentrations: 100 nM and 1000 nM (sheet 'Samples'), CATDS: 8.7218482008179707E-2), 82.7 nM; in the experiment on YES1 (compound concentrations: 100 nM and 1000 nM (sheet 'Samples'), CATDS: 2.6088425735390001E-2), 653 nM.
